Reference: PubChem BioAssay AID2330 (Broad Institute, 2010)
Out of some 37,000 compounds screened, about 2,800 (7.6%) were called active. Roughly 1% stayed inconclusive and do not appear here. Rule as the data show it: active = inhibition above about 80%; inconclusive = no clear call, values can overlap the other calls; inactive = below that. The list comes from a sample in which actives are over-represented; it also holds similar structures and randomly drawn compounds.

experiment: NOMO-1 AML cell viability reduction, primary screen, STK33 inhibitor project, CellTiter-Glo luminescence (AID 2330); settings: NOMO-1 AML viability, 72 h, hits give high values, concentration not given here

Structure (SMILES) | inhibition
C[C@H](CO)N1C[C@H](C)[C@@H](CN(C)Cc2ccc3c(c2)OCO3)Oc2c(NC(=O)C3CCOCC3)cccc2C1=O | 20.1% (inactive)
COc1ccc(CN(C)C[C@H]2Oc3ccc(NS(=O)(=O)c4ccc(Cl)cc4)cc3CC(=O)N([C@@H](C)CO)C[C@H]2C)cc1 | 40.8% (inactive)
O=C1CC(c2ccccc2)C(=O)N1c1ccc(F)cc1 (stereo not drawn) | 22.5% (inactive)
COc1ccc(S(=O)(=O)N(C)C[C@@H]2Oc3ccc(NC(=O)C4CC4)cc3CC(=O)N([C@@H](C)CO)C[C@@H]2C)cc1 | -0.988% (inactive)
C[C@H](CO)N1C[C@H](C)[C@H](CN(C)S(C)(=O)=O)Oc2ccc(NC(=O)c3ccncc3)cc2CC1=O | -14.9% (inactive)
CC(C)NC(=O)N(C)C[C@H]1Oc2ccc(NC(=O)CCCCCC(=O)Nc3ccccc3N)cc2CC(=O)N([C@@H](C)CO)C[C@H]1C | 7.18% (inactive)
CC(C)NC(=O)Nc1ccc2c(c1)CC(=O)N([C@H](C)CO)C[C@H](C)[C@H](CN(C)Cc1ccc3c(c1)OCO3)O2 | 14.7% (inactive)
Cc1cc(=O)oc2cc(OCc3cccc(F)c3)ccc12 | 25.5% (inactive)
COc1ccc(CN(C)C[C@@H]2Oc3ccc(NC(=O)NC(C)C)cc3C(=O)N([C@@H](C)CO)C[C@H]2C)cc1 | 11.8% (inactive)
Oc1c(Cl)cc(Cl)c(Cl)c1Cc1c(O)c(Cl)cc(Cl)c1Cl | 107% (active)
CNC[C@H]1Oc2c(NC(=O)C3CC3)cccc2C(=O)N([C@@H](C)CO)C[C@@H]1C | 15.2% (inactive)
C[C@@H]1CN([C@H](C)CO)C(=O)Cc2cc(NC(=O)CCN3CCOCC3)ccc2O[C@@H]1CN(C)S(C)(=O)=O | 5.67% (inactive)
CCC(=O)O[C@]1(C(=O)CCl)[C@@H](C)CC2C3CCC4=CC(=O)C=C[C@]4(C)[C@@]3(F)[C@@H](O)C[C@@]21C (stereo partly drawn) | 7.72% (inactive)
Cc1noc(C)c1NC(=O)Nc1cccc2c1O[C@H](CN(C)C(=O)Nc1ccccc1)[C@@H](C)CN([C@H](C)CO)C2=O | 30.8% (inactive)
COc1ccc(NC(=S)NCc2cc(C)n(C)n2)cc1OC | 6.06% (inactive)
C[C@H]1CN([C@@H](C)CO)C(=O)Cc2cc(NC(=O)Nc3ccc(F)cc3)ccc2O[C@H]1CN(C)S(=O)(=O)c1ccccc1 | 108% (active)
C[C@@H]1CN([C@@H](C)CO)C(=O)c2cccc(NC(=O)C3CC3)c2O[C@@H]1CN(C)Cc1ccccc1 | 4.47% (inactive)
COc1ccc(NC(=O)CN2CCN(S(=O)(=O)c3ccc4ccccc4c3)CC2)cc1 | 8.78% (inactive)
C=C1C(=O)O[C@H]2C3=C(C)C[C@H](OC(C)=O)C[C@]3(C)CC[C@@H]12 | 122% (active)
Cc1cc(C(=O)Nc2cccc3c2O[C@@H](CN(C)C(=O)Nc2ccc4c(c2)OCO4)[C@H](C)CN([C@@H](C)CO)C3=O)n(C)n1 | 11.4% (inactive)
Cc1ccc(S(=O)(=O)NCC(=O)N2CCN(c3ccccn3)CC2)cc1 | -2.49% (inactive)
CCn1c(=O)c2c(n3c(SCC(N)=O)nnc13)-c1ccccc1CC21CCCCC1 | 98.7% (active)
C[C@H]1CN([C@@H](C)CO)C(=O)Cc2cc(NC(=O)Nc3ccc4c(c3)OCO4)ccc2O[C@H]1CN(C)CC1CC1 | 11.8% (inactive)

Structure (SMILES) | inhibition
C[C@@H]1CN([C@@H](C)CO)C(=O)c2cccc(NC(=O)Nc3ccc(F)cc3)c2O[C@H]1CN(C)C(=O)Nc1ccc(F)cc1 | -5.44% (inactive)
COc1cccc2cc(C(=O)C3C(=O)C(=O)N(CCN4CCOCC4)C3c3ccc(F)cc3)oc12 (stereo not drawn) | -8.3% (inactive)
COc1ccc(NC(=O)N(C)C[C@H]2Oc3ccc(NC(=O)NC(C)C)cc3CC(=O)N([C@H](C)CO)C[C@H]2C)cc1 | 3.6% (inactive)
COc1ccc(NC(=O)CSc2nnc(-c3ccc(Br)cc3)n2C)cc1 | 16.2% (inactive)
C[C@@H]1CN([C@@H](C)CO)C(=O)c2cc(NC(=O)c3ccncc3)ccc2O[C@H]1CN(C)Cc1ccc(C(=O)O)cc1 | 19.8% (inactive)
C[C@@H]1CN([C@H](C)CO)C(=O)Cc2cc(NC(=O)CCN3CCOCC3)ccc2O[C@H]1CN(C)C | 13.7% (inactive)
C[C@H](CO)N1C[C@H](C)[C@H](CN(C)S(=O)(=O)c2cn(C)cn2)Oc2c(NC(=O)c3ccncc3)cccc2C1=O | 29.1% (inactive)
Cc1cc(=O)[nH]c(SCc2cn3c(C)cc(C)nc3n2)n1 | -6.02% (inactive)
CC(C)NC(=O)N(C)C[C@H]1Oc2ccc(NS(C)(=O)=O)cc2CC(=O)N([C@@H](C)CO)C[C@@H]1C | -17.4% (inactive)
C[C@@H]1CCCCO[C@H](CN(C)S(=O)(=O)c2ccccc2)[C@@H](C)CN([C@H](C)CO)C(=O)c2cc(NC(=O)Nc3ccc(F)cc3)ccc2O1 | 33.7% (inactive)
CC(C)(C)c1ccc(Cn2c(=N)n(CC(=O)O)c3ccccc32)cc1 | 31% (inactive)
C[C@@H]1CN([C@H](C)CO)C(=O)c2cccc(NC(=O)c3nc4ccccc4s3)c2O[C@H]1CN(C)S(=O)(=O)c1ccc(Cl)cc1 | 61.5% (inactive)
Cc1noc(C)c1S(=O)(=O)Nc1ccc2c(c1)CC(=O)N([C@@H](C)CO)C[C@@H](C)[C@@H](CN(C)C(=O)Nc1ccc(C(F)(F)F)cc1)O2 | 14.7% (inactive)
C[C@H](CO)N1C[C@H](C)[C@H](CN(C)Cc2ccc(C(=O)Nc3ccccc3N)cc2)Oc2ccc(NC(=O)Nc3ccccc3)cc2CC1=O | 141% (active)
CC1(C)C2CC[C@]3(C)C(C(=O)C=C4[C@@H]5C[C@@](C)(C(=O)O)CC[C@]5(C)CC[C@]43C)[C@@]2(C)CC[C@@H]1O (stereo partly drawn) | 63.8% (inactive)
C[C@H]1CN([C@@H](C)CO)C(=O)c2cccc(NS(=O)(=O)c3ccc(F)cc3)c2O[C@@H]1CN(C)Cc1ccncc1 | -1.34% (inactive)
Cc1cc(=O)[nH]c(SCC(=O)Nc2cccc3ccccc23)n1 | -1.97% (inactive)
CCOc1ccc(NC(=O)C2CC(=O)n3c(nc4ccccc43)N2)cc1 (stereo not drawn) | 2.2% (inactive)
O=C(CSc1nc2sc3c(c2c(=O)[nH]1)CCC3)Nc1ccccc1C(F)(F)F | 26% (inactive)
C[C@H]1CN([C@@H](C)CO)C(=O)c2cc(NC(=O)Nc3ccc4c(c3)OCO4)ccc2O[C@@H]1CN(C)Cc1ccc(Oc2ccccc2)cc1 | 102% (active)
COc1ccc(CNC(=O)c2c(C)oc3c2cc(OC(C)=O)c2ccccc23)cc1 | 43% (inactive)
Cc1ccc(S(=O)(=O)Nc2cccc3c2O[C@@H](CN(C)CC2CCCCC2)[C@H](C)CN([C@@H](C)CO)C3=O)cc1 | 10.5% (inactive)
CCOC(=O)c1nnn2c3ccccc3c(=O)n(C)c12 | -3.54% (inactive)

Structure (SMILES) | inhibition
Cc1ccc2nc(-c3ccncc3)cc(C(=O)NCc3ccccn3)c2c1 | 53.9% (inactive)
COCc1nc2c([nH]1)C(c1ccccc1COc1ccc(Cl)cc1)C(C#N)=C(N)O2 (stereo not drawn) | 111% (active)
C[C@H](CO)N1C[C@H](C)[C@H](CN(C)Cc2ccc(-c3ccccc3)cc2)Oc2ccc(NS(=O)(=O)c3ccccc3)cc2C1=O | 93.2% (active)
CCOC(=O)c1c(NC(=O)Cn2nc([N+](=O)[O-])c(Br)c2C)sc2c1CCCC2 | 41.4% (inactive)
C[C@@H]1CN([C@@H](C)CO)C(=O)Cc2cc(NC(=O)Nc3ccc(F)cc3)ccc2O[C@@H]1CN(C)S(=O)(=O)c1ccccc1 | 20.8% (inactive)
C[C@@H]1CN([C@@H](C)CO)C(=O)c2cccc(NC(=O)c3nc4ccccc4s3)c2O[C@@H]1CN(C)Cc1ccc(Cl)c(Cl)c1 | 87.1% (active)
C[C@@H]1CCCCO[C@H](CN(C)Cc2ccccc2)[C@@H](C)CN([C@H](C)CO)C(=O)c2cc(NS(=O)(=O)c3ccc(Cl)cc3)ccc2O1 | 40.5% (inactive)
O=C(O)CCSc1nnc2c(n1)[nH]c1ccccc12 | 16.8% (inactive)
Cc1ccc(-c2nc(S(=O)(=O)c3ccc(Br)cc3)c(SCC(N)=O)o2)cc1 | 11.1% (inactive)
C[C@@H]1CN([C@H](C)CO)C(=O)Cc2cc(NC(=O)Cc3ccccc3)ccc2O[C@@H]1CN(C)Cc1ccccc1 | -13.8% (inactive)
CC(C)NC(=O)Nc1ccc2c(c1)CC(=O)N([C@H](C)CO)C[C@@H](C)[C@@H](CN(C)Cc1ccc(C(=O)Nc3ccccc3N)cc1)O2 | 60.7% (inactive)
C[C@@H]1CN([C@H](C)CO)C(=O)c2cccc(NS(C)(=O)=O)c2O[C@@H]1CN(C)C(=O)Nc1cccc2ccccc12 | -9.1% (inactive)
C[C@@H]1CN([C@@H](C)CO)C(=O)c2cccc(NS(=O)(=O)c3ccccc3)c2O[C@@H]1CN(C)S(=O)(=O)c1ccc(F)cc1 | 65% (inactive)
C[C@H]1CN([C@@H](C)CO)C(=O)c2cccc(NC(=O)CCCCCC(=O)Nc3ccccc3N)c2O[C@@H]1CN(C)CC1CCCCC1 | 139% (active)
Cc1ccc(S(=O)(=O)Nc2cccc3c2O[C@H](CN(C)C(=O)Nc2ccc(C(F)(F)F)cc2)[C@@H](C)CN([C@@H](C)CO)C3=O)cc1 | -0.901% (inactive)
COc1ccc(NC(=O)N(C)C[C@@H]2Oc3ccc(NS(C)(=O)=O)cc3C(=O)N([C@@H](C)CO)C[C@@H]2C)cc1 | 22.3% (inactive)
C[C@@H]1CN([C@H](C)CO)C(=O)c2cccc(NC(=O)c3nc4ccccc4s3)c2O[C@H]1CN(C)Cc1ccccc1 | 96.6% (active)
C[C@@H]1CN([C@@H](C)CO)C(=O)c2cc(NS(=O)(=O)c3cccs3)ccc2O[C@@H]1CN(C)S(=O)(=O)c1ccc(F)cc1 | 7.75% (inactive)
Cc1nc2ccccc2n1CC(O)COc1ccc(C2C=CCC2)cc1 (stereo not drawn) | 85% (active)
Cc1cc(C(=O)Nc2cccc3c2O[C@@H](CN(C)Cc2ccncc2)[C@@H](C)CN([C@@H](C)CO)C3=O)n(C)n1 | 19.4% (inactive)
C[C@@H]1CN([C@H](C)CO)C(=O)Cc2cc(NC(=O)NC3CCCCC3)ccc2O[C@H]1CN(C)Cc1ccc(Cl)c(Cl)c1 | 20.7% (inactive)
Cc1ccnc(NC(c2cccc([N+](=O)[O-])c2)c2ccc3ccc(C)nc3c2O)c1 (stereo not drawn) | 101% (active)
